# Assay results taken from ChEMBL document CHEMBL3988442, “University of Dundee, Small-Polar-MMV Screening Library” (2021).
# For some assays here: Entries with a potency or affinity are not part of this list.
# How the values were obtained:
# Parameters in all cases: scale not given: direction of the effect not stated beside the values
# [1] = molecular target: Protein translocase subunit SecA (Escherichia coli (strain K12)) (UniProt P10408); assay: Assay to Identify E. coli SecA ATPase Inhibitors; assay type: functional; details: 30 µM
# Protein translocase subunit SecA (Escherichia coli (strain K12)), sequence (P10408 whole entry): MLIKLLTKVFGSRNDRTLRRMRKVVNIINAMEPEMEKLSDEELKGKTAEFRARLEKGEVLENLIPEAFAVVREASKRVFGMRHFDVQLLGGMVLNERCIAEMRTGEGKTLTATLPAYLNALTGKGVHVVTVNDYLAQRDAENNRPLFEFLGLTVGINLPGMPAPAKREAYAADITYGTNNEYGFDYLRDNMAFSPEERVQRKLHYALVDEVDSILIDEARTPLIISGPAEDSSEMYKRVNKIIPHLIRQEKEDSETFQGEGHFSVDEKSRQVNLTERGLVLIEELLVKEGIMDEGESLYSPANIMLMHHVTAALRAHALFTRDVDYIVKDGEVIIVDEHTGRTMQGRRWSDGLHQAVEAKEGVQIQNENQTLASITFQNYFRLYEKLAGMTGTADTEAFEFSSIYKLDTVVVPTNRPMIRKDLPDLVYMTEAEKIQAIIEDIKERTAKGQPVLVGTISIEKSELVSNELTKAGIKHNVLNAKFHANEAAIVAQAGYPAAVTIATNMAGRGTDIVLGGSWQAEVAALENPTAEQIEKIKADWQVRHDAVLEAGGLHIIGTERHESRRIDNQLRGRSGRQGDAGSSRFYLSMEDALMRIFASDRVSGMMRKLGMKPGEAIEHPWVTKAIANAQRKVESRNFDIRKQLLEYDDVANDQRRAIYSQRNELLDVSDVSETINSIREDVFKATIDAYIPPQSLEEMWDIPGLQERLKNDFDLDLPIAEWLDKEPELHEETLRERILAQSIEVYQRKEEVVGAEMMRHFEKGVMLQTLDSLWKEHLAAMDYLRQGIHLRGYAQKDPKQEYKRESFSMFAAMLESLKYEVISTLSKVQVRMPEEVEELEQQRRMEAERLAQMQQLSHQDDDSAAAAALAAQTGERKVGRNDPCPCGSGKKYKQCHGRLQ
# [2] = molecular target: T1, Ubiquitin-activating enzyme e1, putative (Leishmania donovani (strain BPK282A1)) (UniProt E9BSI1); assay: Leishmania donovani Ubiquitin Activating Enzyme (LdE1); assay type: functional; details: 30 µM
# T1 sequence (whole entry): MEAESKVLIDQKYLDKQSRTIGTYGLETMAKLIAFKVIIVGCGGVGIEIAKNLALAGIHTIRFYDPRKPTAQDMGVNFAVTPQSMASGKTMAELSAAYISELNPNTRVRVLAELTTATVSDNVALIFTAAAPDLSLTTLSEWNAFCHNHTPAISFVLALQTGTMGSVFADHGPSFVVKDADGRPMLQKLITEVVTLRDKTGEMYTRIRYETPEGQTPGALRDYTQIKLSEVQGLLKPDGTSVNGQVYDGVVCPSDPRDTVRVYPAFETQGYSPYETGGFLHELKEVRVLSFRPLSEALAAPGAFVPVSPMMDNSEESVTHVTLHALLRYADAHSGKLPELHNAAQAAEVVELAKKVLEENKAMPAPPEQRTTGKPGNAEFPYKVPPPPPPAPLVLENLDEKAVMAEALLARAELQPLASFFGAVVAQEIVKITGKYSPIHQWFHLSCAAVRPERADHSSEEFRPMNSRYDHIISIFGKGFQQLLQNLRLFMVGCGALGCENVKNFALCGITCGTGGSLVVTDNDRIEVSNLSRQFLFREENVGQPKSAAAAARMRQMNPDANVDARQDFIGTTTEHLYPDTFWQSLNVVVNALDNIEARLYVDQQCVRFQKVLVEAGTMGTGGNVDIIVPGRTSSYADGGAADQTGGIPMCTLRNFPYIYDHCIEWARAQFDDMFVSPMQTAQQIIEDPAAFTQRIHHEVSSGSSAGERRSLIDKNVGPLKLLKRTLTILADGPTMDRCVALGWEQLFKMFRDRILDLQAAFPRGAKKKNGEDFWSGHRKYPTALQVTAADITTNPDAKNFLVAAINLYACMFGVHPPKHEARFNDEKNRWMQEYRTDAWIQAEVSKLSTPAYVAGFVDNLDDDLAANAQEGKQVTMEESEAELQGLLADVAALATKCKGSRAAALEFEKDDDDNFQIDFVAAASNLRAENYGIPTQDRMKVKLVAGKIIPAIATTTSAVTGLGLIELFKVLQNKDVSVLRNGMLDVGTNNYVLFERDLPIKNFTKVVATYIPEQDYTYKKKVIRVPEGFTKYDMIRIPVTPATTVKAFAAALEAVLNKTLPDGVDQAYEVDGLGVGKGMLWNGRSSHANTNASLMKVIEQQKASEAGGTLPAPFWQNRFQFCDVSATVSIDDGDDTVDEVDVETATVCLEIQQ
# [3] = molecular target: AMP-activated protein kinase, AMPK (Homo sapiens) (UniProt P54646+O43741+P54619+Q9UGJ0+Q9Y478+Q13131+Q9UGI9); assay: AMP-dependent Kinase enzyme assay. An in vitro enzyme assay that detects ADP turnover that is directly proportional to AMPK activity. This uses naive AMPK that is activated during the assay with MK-8722; assay type: functional; details: 30 µM
# [4] = molecular target: Sialic acid-binding Ig-like lectin 9 (Homo sapiens) (UniProt Q9Y336); assay: Hs-Siglec9 ALPHAscreen SOP 20170721; details: 10 µM
# Sialic acid-binding Ig-like lectin 9 (Homo sapiens), sequence (Q9Y336 whole entry): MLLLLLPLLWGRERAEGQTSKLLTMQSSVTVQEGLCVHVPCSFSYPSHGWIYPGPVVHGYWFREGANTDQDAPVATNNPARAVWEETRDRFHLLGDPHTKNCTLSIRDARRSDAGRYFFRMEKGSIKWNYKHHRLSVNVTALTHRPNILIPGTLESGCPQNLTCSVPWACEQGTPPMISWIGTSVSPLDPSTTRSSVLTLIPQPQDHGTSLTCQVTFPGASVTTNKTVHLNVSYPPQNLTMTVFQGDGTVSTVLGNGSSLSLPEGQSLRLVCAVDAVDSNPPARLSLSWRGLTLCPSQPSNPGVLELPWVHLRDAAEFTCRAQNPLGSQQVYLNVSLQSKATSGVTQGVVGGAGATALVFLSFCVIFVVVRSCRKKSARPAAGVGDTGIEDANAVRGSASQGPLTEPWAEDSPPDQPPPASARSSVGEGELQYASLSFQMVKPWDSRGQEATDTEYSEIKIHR
# Trypanosoma cruzi = assay: Trypanosoma cruzi phosphomannomutase and mannose-1-phosphate guanylyltransferase assay; assay type: functional; details: 10 µM
# [5] = molecular target: T2, Arginase-2, mitochondrial (Homo sapiens) (UniProt P78540); assay: in vitro enzyme assay to detect the production of urea directly proportional to the activity of Arginase II; assay type: functional; details: 33.3 µM; also: in the data most compounds retested in dose-response had high values
# T2 sequence (whole entry): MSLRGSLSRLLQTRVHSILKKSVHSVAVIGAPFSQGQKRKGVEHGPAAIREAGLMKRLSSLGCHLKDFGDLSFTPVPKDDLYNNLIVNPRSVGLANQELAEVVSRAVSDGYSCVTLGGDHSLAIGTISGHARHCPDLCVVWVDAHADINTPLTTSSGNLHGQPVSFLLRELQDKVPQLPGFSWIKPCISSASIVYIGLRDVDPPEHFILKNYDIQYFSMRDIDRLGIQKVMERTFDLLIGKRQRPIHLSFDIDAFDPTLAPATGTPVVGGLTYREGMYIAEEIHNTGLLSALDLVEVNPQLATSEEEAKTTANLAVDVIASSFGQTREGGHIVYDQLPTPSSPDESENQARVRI
# [6] = molecular target: T3, Proteasome subunit beta (Trypanosoma cruzi) (UniProt O96673); assay: Trypanosoma cruzi proteasome chymotrypsin-like activity (TcProtChymo) assay.; also: in the data most compounds retested in dose-response had high values; assay type: functional; details: 9.37 µM
# T3 sequence (whole entry): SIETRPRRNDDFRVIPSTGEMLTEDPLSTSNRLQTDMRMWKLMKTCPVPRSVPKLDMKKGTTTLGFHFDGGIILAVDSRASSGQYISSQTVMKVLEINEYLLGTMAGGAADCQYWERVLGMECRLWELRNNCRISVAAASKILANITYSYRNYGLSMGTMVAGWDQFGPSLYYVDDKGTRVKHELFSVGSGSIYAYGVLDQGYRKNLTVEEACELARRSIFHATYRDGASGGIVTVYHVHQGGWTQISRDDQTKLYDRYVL
# Homo sapiens = organism: Homo sapiens; assay: To identify inhibition of the IFN signalling (Jak-Stat) pathway via expression of an eGFP reporter gene under the control of an IFN-stimulated response element (ISRE) containing MxA promoter.; assay type: functional; details: 30 µM
# [7] = molecular target: T4, Tyrosyl-tRNA synthetase, putative (Trypanosoma cruzi (strain CL Brener)) (UniProt Q4DSP6); assay: Trypanosoma cruzi tyrosyl tRNA synthetase (TcYRS) _High Tyrosine SOP; assay type: functional; details: 30 µM; also: in the data most compounds retested in dose-response had high values
# T4 sequence (whole entry): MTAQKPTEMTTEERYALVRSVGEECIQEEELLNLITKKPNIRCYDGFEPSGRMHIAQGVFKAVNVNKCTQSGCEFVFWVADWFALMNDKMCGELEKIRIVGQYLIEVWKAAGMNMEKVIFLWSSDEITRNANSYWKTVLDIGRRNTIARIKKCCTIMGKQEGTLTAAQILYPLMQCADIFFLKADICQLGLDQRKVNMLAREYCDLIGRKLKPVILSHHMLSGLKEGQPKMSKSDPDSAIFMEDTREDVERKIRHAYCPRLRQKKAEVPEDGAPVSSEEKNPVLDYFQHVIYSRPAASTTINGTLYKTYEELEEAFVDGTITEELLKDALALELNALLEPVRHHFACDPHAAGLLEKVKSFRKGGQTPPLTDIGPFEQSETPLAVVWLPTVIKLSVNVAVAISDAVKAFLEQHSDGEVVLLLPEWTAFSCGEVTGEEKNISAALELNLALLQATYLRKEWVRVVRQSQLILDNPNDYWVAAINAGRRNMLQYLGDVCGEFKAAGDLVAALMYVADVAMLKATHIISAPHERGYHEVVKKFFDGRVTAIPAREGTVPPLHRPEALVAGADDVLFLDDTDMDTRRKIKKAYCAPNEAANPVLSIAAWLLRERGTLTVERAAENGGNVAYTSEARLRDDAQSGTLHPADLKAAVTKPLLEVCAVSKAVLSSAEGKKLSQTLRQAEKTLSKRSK
# [8] = molecular target: T4, Tyrosyl-tRNA synthetase, putative (Trypanosoma cruzi (strain CL Brener)); assay: Trypanosoma cruzi tyrosyl tRNA synthetase (TcYRS) SOP; assay type: functional; details: 30 µM
# [9] = molecular target: Chromo domain-containing protein 1 (Saccharomyces cerevisiae (strain ATCC 204508 / S288c) (Baker's yeast)) (UniProt P32657); assay: ScCHD-1 Enzyme Inhibition Assay; assay type: functional; details: 30 µM; also: in the data most compounds retested in dose-response had high values
# Chromo domain-containing protein 1 (Saccharomyces cerevisiae (strain ATCC 204508 / S288c) (Baker's yeast)), sequence (P32657 whole entry, the tested form may be a part): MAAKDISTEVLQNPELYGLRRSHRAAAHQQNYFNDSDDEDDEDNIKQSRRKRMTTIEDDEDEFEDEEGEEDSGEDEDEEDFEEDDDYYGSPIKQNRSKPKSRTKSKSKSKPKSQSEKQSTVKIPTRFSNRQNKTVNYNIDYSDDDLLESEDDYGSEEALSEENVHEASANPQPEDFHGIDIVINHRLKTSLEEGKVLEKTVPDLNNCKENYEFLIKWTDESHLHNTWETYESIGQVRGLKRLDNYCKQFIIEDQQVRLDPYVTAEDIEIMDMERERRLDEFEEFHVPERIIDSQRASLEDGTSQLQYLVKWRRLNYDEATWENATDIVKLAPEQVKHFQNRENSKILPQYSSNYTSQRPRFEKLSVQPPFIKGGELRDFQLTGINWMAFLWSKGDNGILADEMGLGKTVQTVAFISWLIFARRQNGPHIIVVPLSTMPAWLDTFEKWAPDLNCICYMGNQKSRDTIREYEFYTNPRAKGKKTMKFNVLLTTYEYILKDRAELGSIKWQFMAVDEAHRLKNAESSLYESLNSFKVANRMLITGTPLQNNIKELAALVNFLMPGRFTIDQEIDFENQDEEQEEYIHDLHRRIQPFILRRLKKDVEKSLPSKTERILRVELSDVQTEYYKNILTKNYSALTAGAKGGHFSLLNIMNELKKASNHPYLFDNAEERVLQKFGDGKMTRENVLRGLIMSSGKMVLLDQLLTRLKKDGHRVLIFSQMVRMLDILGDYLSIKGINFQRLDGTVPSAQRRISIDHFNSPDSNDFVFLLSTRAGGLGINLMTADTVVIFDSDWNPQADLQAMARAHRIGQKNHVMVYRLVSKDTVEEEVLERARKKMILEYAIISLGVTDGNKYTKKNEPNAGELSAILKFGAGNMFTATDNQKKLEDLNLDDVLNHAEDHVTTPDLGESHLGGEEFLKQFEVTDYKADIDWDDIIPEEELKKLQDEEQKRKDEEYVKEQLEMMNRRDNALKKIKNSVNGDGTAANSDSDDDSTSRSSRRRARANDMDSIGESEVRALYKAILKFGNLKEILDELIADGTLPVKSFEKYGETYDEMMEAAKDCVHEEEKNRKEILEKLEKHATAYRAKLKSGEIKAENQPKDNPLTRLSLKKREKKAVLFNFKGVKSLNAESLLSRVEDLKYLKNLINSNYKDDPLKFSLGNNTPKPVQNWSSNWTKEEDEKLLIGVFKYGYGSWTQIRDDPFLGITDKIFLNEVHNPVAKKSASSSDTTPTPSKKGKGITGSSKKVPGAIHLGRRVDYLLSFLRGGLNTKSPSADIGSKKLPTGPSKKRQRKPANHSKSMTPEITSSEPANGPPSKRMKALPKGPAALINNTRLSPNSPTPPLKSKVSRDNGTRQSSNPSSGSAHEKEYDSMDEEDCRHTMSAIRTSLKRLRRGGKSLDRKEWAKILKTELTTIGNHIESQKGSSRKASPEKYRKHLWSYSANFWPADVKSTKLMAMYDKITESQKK
SMILES,Percent Effect [1] [%],Percent Effect [2] [%],Percent Effect [3] [%],Percent Effect [4] [%],Percent Effect (Trypanosoma cruzi) [%],Percent Effect [5] [%],Percent Effect [6] [%],Percent Effect (Homo sapiens) [%],Percent Effect [7] [%],Percent Effect [8] [%],Percent Effect [9] [%]
COc1ccc(S(=O)(=O)N2CCC(S(C)(=O)=O)CC2)cc1C,-3.14,7.79,3.88,0.29,4.04,1.94,4.7,-5.43,3.17,11.5,-6.76
COc1cc(NC(=O)c2cc(C)sc2C)c(C(=O)N(C)C)cc1OC,0.25,7.79,-2.17,6.61,4.42,-37.2,19.1,-8.35,4.3,13.6,-1.78
CN(C)CC1CN(c2cnc3ccccc3n2)CCO1 (configuration not stated),-0.138,22.8,-4.08,-7.06,3.49,6.84,12.7,19.6,7.39,26.6,-5.98
c1ccc(Cn2cccn2)c(CNCC2CNc3ccnn3C2)c1 (configuration not stated),-5.51,10.4,-9.17,10.9,13.5,-4.63,13.3,3.57,16.5,21.9,-11
COc1ccnc(N2CCN(C(=O)c3cnn(C)c3C3CC3)CC2)n1,-5.79,10.8,-3.14,28.6,3.81,0.744,6.61,-9.54,4.3,16.1,-13.1
COc1ccc2c(c1)C1(CCN(Cc3ccncc3)CC1)N(C)CC2,-3.01,7.79,2.38,7.8,-3.06,0.645,14.4,-6.76,0,3.85,-8.34
CCC(C)N(C)CCNC(=O)NCc1cccc(-n2cncn2)c1 (configuration not stated),-5.23,5.41,-2.01,27.3,4.59,0.248,9.87,-1.6,2.15,6.17,-12.3
COc1ccc(C2=CCN(C(=O)C3CC(=O)N(C4CC4)C3)CC2)cc1 (configuration not stated),-3.27,-5.26,2.62,-10.1,-2.15,2.16,1.61,19.9,2.46,-6.17,-1.27
c1ccc(-n2ncc(CNCC3CCCN3c3cccnn3)n2)cc1 (configuration not stated),-3.03,-28.9,-19.7,8.84,11.7,-5.4,-3.64,6.81,12.3,18.5,0.0713
CNC(=O)c1cccc(CNC(=O)C2CC(=O)N(CCN(C)C)C2)c1 (configuration not stated),-5.39,5.33,4.48,0.817,-2.63,-1.04,12.2,14.1,3.83,6.17,-3.88
CSCC(CCO)NC(=O)Nc1cc(C)ccc1C (configuration not stated),-3.37,2.74,0.417,-7.14,-7.83,4.09,15.3,5.34,1.07,5,-3.27
CCc1nc(CN(C)C2CCN(Cc3ccc(C#N)cc3F)C2)no1 (configuration not stated),-6.15,10.8,-3.61,-0.906,-6.7,-6.01,12.6,20.8,7.39,1.24,-7.82
CCN(CC)C(=O)CN(C)C1CCc2ccccc21 (configuration not stated),-0.321,18.4,-0.859,-2.93,3.57,3.83,18.7,11.3,8.33,21.9,-9.79
CCc1nc(C(=O)NCc2ccc(N3CCNC(=O)C3)c(F)c2)c[nH]1,2.33,18.9,-4.78,31.7,4.63,-3.81,20,13.4,5.82,12.2,-2.24
CCn1cnnc1C1CCN(C(=O)c2ccc(Cl)s2)CC1,-3.49,17.7,1.65,2.56,-0.661,2.66,5.98,-19.1,4.43,11.4,-3.04
Cc1nn(C)c(Cl)c1C1CCCN1C(=O)c1nccnc1N (configuration not stated),-2.73,16.2,-10.8,-6.66,-3.3,0.802,12.4,1.8,7.39,18.5,-6.71
Cn1ccnc1CN1CCCN(C(=O)c2ccc3c(c2)COC3)CC1,-5.22,18.4,0.632,-6.65,-6.44,3.24,7.7,-1.32,4.43,11.1,-7.65
COc1ccccc1OCCC(=O)N1CCCC1Cn1cc(C)cn1 (configuration not stated),-4.84,13,5.75,5.19,1.86,3.16,0.0808,7.77,7.62,18.8,-6.89
CNS(=O)(=O)Cc1ccc(CNC(=O)Nc2cn[nH]c2)cc1,-5.68,20.2,6.15,-12.1,-3.68,1.52,8.11,18.9,2.46,13.9,-0.403
O=C(c1ccn[nH]1)N1CCCC(n2cncn2)C1 (configuration not stated),-7.58,11.4,-2.36,4.37,-0.718,0.645,12.9,6.04,2.08,15.2,-14.9
CCOc1ccc(C#N)cc1NCC(=O)Nc1cc(C)no1,-6.06,17.7,-5.05,-0.0832,3.68,-7.99,4.34,-2.7,3.45,-130,-5.12
O=C([C@H]1COC[C@H]2CN(Cc3ccco3)C[C@H]21)N1CCCO1,-7.92,18.7,-1.75,0.139,4.63,-47.9,4.62,-0.652,6.25,15,-6.91
